Drawing on PubChem BioAssay (NCATS), this text covers Potency for 40 molecules.

Structures are written as SMILES. “And” between values parts separate entries of the source, which are not always exact repeats. Equal values may be shown once. Results filed as inconclusive are left out. The source made the active and inactive calls. Calls follow the shape of the dose curve; as a rule, active = well fitted inhibition curve with a large enough effect; inconclusive = small, poorly fitted or top-dose-only effect; inactive = no such curve, though single readings can be large or run the other way.
Potency is read from the fitted curve at half-maximal effect.

Sequence of Tyrosine-protein kinase Yes (Homo sapiens) (P07947 whole entry, looked up): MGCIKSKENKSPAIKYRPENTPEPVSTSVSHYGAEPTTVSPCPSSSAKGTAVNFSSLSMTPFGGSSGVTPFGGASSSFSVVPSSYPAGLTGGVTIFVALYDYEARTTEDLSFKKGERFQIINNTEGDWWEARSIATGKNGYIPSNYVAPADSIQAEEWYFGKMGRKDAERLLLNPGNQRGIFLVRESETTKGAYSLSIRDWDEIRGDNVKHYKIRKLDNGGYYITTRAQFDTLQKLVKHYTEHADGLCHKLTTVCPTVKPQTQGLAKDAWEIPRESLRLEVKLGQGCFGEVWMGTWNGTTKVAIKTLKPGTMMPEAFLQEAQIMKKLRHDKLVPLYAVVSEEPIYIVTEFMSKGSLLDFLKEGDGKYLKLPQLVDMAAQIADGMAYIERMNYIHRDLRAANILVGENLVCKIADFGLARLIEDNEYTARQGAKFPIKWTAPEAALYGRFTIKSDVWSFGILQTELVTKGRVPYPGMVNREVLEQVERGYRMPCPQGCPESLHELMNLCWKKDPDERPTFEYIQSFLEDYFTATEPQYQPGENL

The target of the test is Tyrosine-protein kinase Yes (Homo sapiens) (UniProt P07947). The test is described as follows: qHTS for small molecule inhibitors of Yes1 kinase: Primary Screen (AID 686947). Also: nearly all actives have a fitted effect of over 60% in size. The following applies: Yes1 kinase biochemical qHTS inhibition; series mostly up to 76.9 µM. The procedure, abridged:
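ADP-Glo luminescence reports ADP formed by 4 nM Yes1 phosphorylating poly(E4Y) (0.3 mg/mL) with 0.1 mM ATP for 60 min at room temperature, following 20 min compound preincubation; normalised between DMSO wells with and without enzyme.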
(In qHTS, concentration-response curves come from the screen itself.)
For the molecule `Cc1cc(-c2ccco2)cc(C)c1C=Cc1cncc(-c2nn[nH]n2)c1`, the Potency was 1.04 µM (active).

For `CS(=O)(=O)CCNCc1ccc(-c2ccc3ncnc(Nc4ccc(OCc5ccccc5)cc4)c3c2)o1`, the Potency was 0.463 µM (active).

For `CC(=O)Nc1cccc(C#Cc2cncnc2Nc2ccc(OCc3cccc(F)c3)c(Cl)c2)n1`, the Potency result was “inactive”.

Consider `ON=C1CCc2cc(-c3nc(C4CCNCC4)[nH]c3-c3ccncc3)ccc21`, for which the Potency result is “inactive”.

For the molecule `COC(=O)Nc1nc2ccc(Oc3ccc(NC(=O)Nc4cccc(C(=O)O)c4)cc3)cc2[nH]1`, the Potency result was “inactive”.

With `Nc1ccc(C#Cc2cncnc2Nc2ccc(OCc3cccc(F)c3)c(Cl)c2)cc1`, the Potency result was “inactive”.

Turning to `COC(=O)c1sc(-n2cnc3cc(OC)c(OC)cc32)cc1OCc1ccccc1C(F)(F)F`, the Potency was 0.654 µM (active).

In the case of `O=S1CCN(Cc2ccc(-c3ccc4ncnc(Nc5ccc(OCc6ccccc6)c(Cl)c5)c4c3)o2)CC1`, the Potency is 0.368 µM (active).

`CCS(=O)(=O)c1ccc(OC)c(Nc2ncc(-c3cccc(F)c3)o2)c1`: the Potency was 0.146 µM (active).

Regarding `NS(=O)(=O)c1ccc(N=Nc2c(O)[nH]c3ccc(Cl)cc23)cc1`, the Potency is 36.8 µM (active).

As for `Oc1[nH]c2ccccc2c1C=Nc1ccc(-n2cncn2)cc1`, the Potency is 9.23 µM (active).

For `CS(=O)(=O)Nc1ccc(N=Cc2c(O)[nH]c3ccccc23)cc1`, the Potency was 3.68 µM (active).

With `CCN1CCC(CC(=O)Nc2n[nH]c3nc(-c4cccs4)c(Br)cc23)CC1`, the Potency is 26 µM (active).

Consider `NCc1ccc(-c2nc(-c3ccc(Cl)c(O)c3)c(-c3ccncc3)[nH]2)cc1`, for which the Potency is 0.328 µM (active).

With `COc1cc(C=NNc2ncnc3c2cnn3C(C)C)ccc1O`, the Potency is 0.184 µM (active).

Consider `CCn1c(-c2nonc2N)nc2c(C#CCN)ncc(OCCCN)c21`, for which the Potency result was “inactive”.

`COc1cc2ncn(-c3cc(OCc4ccccc4Cl)c(C(N)=O)s3)c2cc1OC`: the Potency was 5.19 µM (active).

Take `CN(C)c1ccc2[nH]c(O)c(C=Nc3ccc(S(N)(=O)=O)cc3)c2c1`: the Potency was 4.63 µM (active).

On to `NS(=O)(=O)c1ccc(N=Nc2c(O)[nH]c3ccc(C(=O)NCc4ccncc4)cc23)cc1`, for which the Potency is 4.63 µM (active).

Regarding `O=C1NC(=O)C(c2ccc(Cl)cc2)=C1Nc1ccc(Cl)c(C(=O)O)c1`, the Potency result is “inactive”.

Regarding `Cc1ccc(O)cc1Nc1ccnc2ccc(S(C)(=O)=O)cc12`, the Potency is 0.0021 µM (active).

`COc1cccc(-n2ncc3c(NN=Cc4cccc(F)c4)ncnc32)c1`: the Potency is 0.146 µM (active).

Consider `Nc1nccc(-c2c(-c3ccc(F)cc3)ncn2C2CCNCC2)n1`, for which the Potency was 2.07 µM (active) and 6.54 µM (active).

`COc1cc(C)c(NC(=O)CN(C)C)cc1Nc1nc(Nc2cccc(F)c2C(N)=O)c2cc[nH]c2n1`: the Potency result was “inactive”.

For the molecule `Nc1ncc(-c2cccc(S(N)(=O)=O)c2)c2scc(-c3ccc(F)c(Cl)c3)c12`, the Potency is 0.368 µM (active).

With `Cc1nnc(-c2cccc(-c3ccc(C(=O)NCC4CC4)cc3)c2)o1`, the Potency entry was “inactive”.

Consider `Cc1ccc(C(=O)NC2CC2)cc1-c1ccc2[nH]ncc2c1`, for which the Potency entry is “inactive”.

`CC1=C(C(=O)Nc2ccc3n[nH]c(C)c3c2)C(c2ccc(C(F)(F)F)cc2)CC(=O)N1` (stereo not given): the Potency is 6.54 µM (active).

Consider `COC(=O)c1cncc(C=Cc2c(C)cc(O)cc2C)c1`, for which the Potency was 1.3 µM (active).

Regarding `CC(Oc1cc(-n2cnc3ccc(OC4CCN(C)CC4)cc32)sc1C(N)=O)c1ccccc1Cl` (stereo not given), the Potency was 5.82 µM (active).

Consider `CCn1c(-c2nonc2N)nc2c(C#CC(C)(C)O)ncc(OCC3CCNCC3)c21`, for which the Potency is 23.2 µM (active).

`CCCN1CCC(c2ccc(Nc3nc(Nc4cc(F)ccc4C(N)=O)c4cc[nH]c4n3)c(OC)c2)CC1`: the Potency entry is “inactive”.

As to `CN(C)CCNC(=O)Nc1ccc(N(C)c2ccnc(Nc3ccc(CS(C)(=O)=O)cc3)n2)cc1`, the Potency was 7.33 µM (active).

In the case of `NC(=O)c1sc(-n2cnc3ccccc32)cc1OCc1ccccc1Br`, the Potency was 18.4 µM (active).

On to `COC(=O)Nc1nc2ccc(Oc3cccc(NC(=O)Nc4cc(C(F)(F)F)ccc4F)c3)cc2[nH]1`, for which the Potency was 11.6 µM (active).

Take `NS(=O)(=O)c1ccc(Nc2cc(-c3cccc(O)c3)[nH]n2)cc1`: the Potency is 23.2 µM (active).

Regarding `O=C1NC(=O)C(c2cccc(Cl)c2)=C1Nc1ccc(O)c(Cl)c1`, the Potency was 9.23 µM (active).

Take `CNC(=O)c1cncc(C=Cc2ccccc2Cl)c1`: the Potency is 8.23 µM (active).

As to `NC(=O)c1ccc(Oc2nccc(-c3c(-c4ccc(F)cc4)ncn3C3CCNCC3)n2)cc1`, the Potency was 11.6 µM (active).

For the molecule `COc1ccc(-c2cc3c(N)ncnc3o2)cc1`, the Potency was 6.54 µM (active).
